# About 83,000 compounds went through this panel and 20% of them were active in at least one assay; those are over-represented in the sample as a whole.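 Negative percent growth values reflect cell death: -40 means 40% of the cells present at the start died, and -100 means all died.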 Active and inactive are the calls of the source. Rule for the calls: active = growth percent below 10; inactive = the rest.
# Test system: NCI-H460 lung
# Test: NCI-60 one-dose screen, 48 h (100 = growth as untreated, 0 = no growth, -100 = all killed)
# Settings: 10 µM unless noted
row,Structure (SMILES),growth
1,NC(=O)CC1C=CCC1 (stereo not drawn),101% (inactive)
2,CC(=O)Nc1ccc(C=Nc2ccc3ccccc3c2)cc1,111% (inactive)
3,O=[N+]([O-])c1ccc(O)c(-c2nc3ccccc3s2)c1,63.2% (inactive)
4,CCOC(=O)c1nn(C2CCCCO2)c2ccc(NC(=O)Cn3nnc4ccccc43)cc12 (stereo not drawn),100% (inactive)
5,COC(=O)c1cc2c(=O)[nH]cc3c2c(n1)CCC3,101% (inactive)
6,CCCCCn1c(C)cc(/C=C\c2ccc3cc(C)ccc3[n+]2C)c1C,-75.1% (active)
7,O=c1[nH]c2cc(Cl)c(Cl)cc2n2cc3ncccc3c12,62.8% (inactive)
8,c1nc(N2CCOCC2)c2[nH]ccc2n1,104% (inactive)
9,CCCC[C@@H](C=O)NC(=O)[C@H](CC(C)C)NC(=O)[C@H](CC(C)C)NC(=O)OCc1ccccc1,0.451% (active)
10,CNC(=O)c1cc(Oc2ccc3nc(NC(=O)c4ccc5ncccc5c4)sc3c2)ccn1,98.6% (inactive)
11,CC(C)(C)OC(=O)N1C=C/C(=C\Cn2cc(-c3ccccc3)nn2)CC1,84.7% (inactive)
12,CC[C@@H]1NC(=O)[C@@H]2CCCCN2C(=O)[C@@H]2CCCN2C(=O)[C@@H](NC(=O)[C@H](Cc2cc(F)cc(F)c2)NC(=O)Nc2ccc(C3CC3)cc2F)[C@H](C)OC(=O)[C@@H]2C[C@@H](C)CN2C1=O,13.5% (inactive)
13,CCCSc1nc(N)nc2nc[nH]c12,106% (inactive)
14,O=C(Nc1ccc(F)cc1)c1ccccc1,105% (inactive)
15,COc1ccc(-c2ccc(NNC(=O)c3ccc(F)cc3)nn2)cc1OC,93.2% (inactive)
16,COc1ccc(C(=O)CSc2nnc(-c3cc(-c4ccccc4)nc4ccccc34)o2)cc1,106% (inactive)
17,O=C(O)c1cc([N+](=O)[O-])ccc1Br,105% (inactive)
18,O=C(Nc1ccc(Oc2ccc(F)cc2)c(Cl)c1)c1cccnn1,76.8% (inactive)
19,Cc1cc(-c2ccc(N=Nc3c(S(=O)(=O)O)cc4cc(S(=O)(=O)O)cc(N)c4c3O)c(C)c2)ccc1N=Nc1cc(S(=O)(=O)O)c2ccccc2c1O,107% (inactive)

row,Structure (SMILES),growth
1,COc1cc2c(cc1OCCCN1CCN(CCCOc3cc4c(cc3OC)C(=O)N3C[C@H](F)C[C@H]3C=N4)CC1)N=C[C@@H]1C[C@@H](F)CN1C2=O,1.24% (active)
2,Cc1nc(Cl)cc(N(c2cc(Cl)nc(C)n2)c2ncc(C(=O)Nc3c(C)cccc3Cl)s2)n1,59.5% (inactive)
3,Cn1cc(-c2noc(-c3cn(C)c4ncc(Br)cc34)n2)c2cc(Cl)ccc21,25.8% (inactive)
4,C=C(C)[C@@H]1CC[C@]2(C(N)=O)CC[C@]3(C)[C@H](CC[C@@H]4[C@@]5(C)C/C(=C/c6cccnc6)[C@H](O)C(C)(C)[C@@H]5CC[C@]43C)[C@@H]12,5.04% [100 µM] (active)
5,Nc1nc(Nc2ccccc2)c2ncn(Cc3ccc4c(c3)OCO4)c2n1,15.9% (inactive)
6,C[n+]1c2ccccc2nc2c(N)cc(N)cc21,86.6% (inactive)
7,CCOC(=O)c1cc(C(=O)c2ccc(OC)c(OC)c2)n2ccc(-c3ccccn3)cc12,17.9% (inactive)
8,O=C(NNc1ccc(-c2ccccc2)nn1)c1ccccc1,100% (inactive)
9,CCOC(=O)c1nc2c3ccccc3ccn2c1C(=O)OC,103% (inactive)
10,c1cc2ccc3cc2cc1CNCCN1CCNCc2ccc4ccc(cc4c2)CNCCN(CCNC3)CCNCc2ccc3ccc(cc3c2)CNCC1,16.1% (inactive)
11,Cn1cc(-c2nnc(-c3cn(C)c4ncc(Br)cc34)s2)c2cc(Br)ccc21,99.4% (inactive)
12,O=C1/C(=C/c2cccc(OCc3ccccc3)c2)Oc2cc(OCCN3CCCCC3)ccc21,83.3% (inactive)
13,CN(Cc1cccc(C(F)(F)F)c1)C(=O)[C@@H](CC(=O)N1CCC(N2CCCCC2)CC1)N1C(=O)[C@@H](N2C(=O)OC[C@@H]2c2ccccc2)[C@H]1/C=C/c1ccccc1,89% (inactive)
14,Cc1cc(NN=C(c2ccc(O)cc2)c2ccc(O)cc2)c([N+](=O)[O-])cc1[N+](=O)[O-],27.3% (inactive)
15,CCOC(=O)CCC[P+](c1ccccc1)(c1ccccc1)c1ccccc1,82.2% (inactive)
16,CCN(CC)c1ccc(/C=C/c2ccc3cc(C)ccc3[n+]2CC)cc1,-48.4% (active)
17,O=C(N/N=C/c1ccc([N+](=O)[O-])cc1)c1ccc(Br)o1,105% (inactive)
18,CC(C)C1=NOC(=O)C1=Cc1cn(-c2ccccc2)nc1-c1ccc(Br)cc1,83.5% (inactive)
19,COc1ncnc2c(-c3ccccc3)cn(COCc3ccccc3)c12,34.1% (inactive)

# — PubChem BioAssay (NCI)
